This is an account of results in PubChem BioAssay (NCI).

This is part of a sample that, as a whole, favours compounds with a hit. Of some 83,000 tested, about 20% had one in any assay.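 Negative percent growth values reflect cell death: -40 means 40% of the cells present at the start died, and -100 means all died.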 Active and inactive are the calls of the source.

This test deals with SK-MEL-5 melanoma. The test is described as follows: NCI-60 one-dose screen, 48 h (100 = growth as untreated, 0 = no growth, -100 = all killed). Particulars: 10 µM unless noted. The method, then: Growth inhibition of the SK-MEL-5 human tumor cell line is measured as a screen for anti-cancer activity. Cells are grown in 96 well plates and exposed to the test compound for 48 hours. Compounds are tested at a single concentration, which is 10^-5 M for most compounds. The reported endpoint is percent growth (GI% or GIPRCNT), where numbers from 0 - 100% represent growth inhibition, and numbers from -100% - 0 represent cell death. For example, a value of 40 represents 60% growth inhibition. A value of 0 means no net growth occurred over the course of the experiment. A value of -40 indicates 40% of cells at the beginning of the experiment died by the end of the experiment. A value of -100 means all cells are dead at the end of the experiment.
NCI-60 Human Tumor Cell Lines Screen was performed using the standard one-dose NCI protocol, which is described in more detail at https://dtp.cancer.gov/discovery_development/nci-60/default.htm.
Compounds with GIPRCNT values below 10 were considered active. Activity score was based on GIPRCNT using the following formula: […]
Score is 0 for GIPRCNT values of 100 or above, 50 for GIPRCNT values of 0, and 100 for GIPRCNT values of -100.
`O=C1OC2(c3ccccc31)c1ccccc1-c1ccccc12`: the growth is 78.9% (inactive).

As for `NC(=N\N=C/Cc1ccccc1)/C(N)=N\N=C\Cc1ccccc1`, the growth is 107% (inactive).

As to `CCc1ccc(-c2nc(SCC(=O)NC3CCCCC3)n[nH]2)cc1`, the growth is 61.5% (inactive).

Take `COc1ccc(C2=NN(C(N)=S)C(c3ccc4c(c3)OCO4)C2)cc1` (stereo not given): the growth was 41.5% (inactive).

`CCOc1cc(/C=C/C(=O)CC(=O)/C=C/c2ccc(OC(=O)CNc3nc4ccc(OC)cc4s3)c(OCC)c2)ccc1OC(=O)CNc1nc2ccc(OC)cc2s1`: the growth was 30.1% (inactive).

With `O=C(Nc1nc(-c2ccc(Cl)cc2)cs1)c1cc(-c2ccc(Br)cc2)nc2ccc(Cl)cc12`, the growth is 14% (inactive).

With `Cc1cc(C)c(C(=O)c2cccs2)c(C)c1`, the growth was 109% (inactive).

With `FC(F)(F)c1cc(-c2nnc3n2N=C(N2CCCC2)CS3)cc(C(F)(F)F)c1`, the growth is 80.5% (inactive).

Regarding `O=c1[nH]cc(Nc2cc(Cl)c3nonc3c2[N+](=O)[O-])c(=O)[nH]1`, the growth was 105% (inactive).

`C[C@@H]1CN(c2nc3c(cc2F)c(=O)c(C(=O)O)cn3C(C)(C)C)C[C@H](C)N1`: the growth was 92.4% (inactive).

Take `Nc1nc(NC2CC2)c2ncn(C3C=CC(CO)C3)c2n1` (stereo not given): the growth was 91.6% (inactive).

On to `COC(=O)[C@H](Cc1cn(C)cn1)NC(=O)[C@@H](NC(=O)Nc1cc(C(F)(F)F)cc(C(F)(F)F)c1)C(C)C`, for which the growth was -95.4% [100 µM] (active).

Take `c1ccc2nc(N/N=C3\CCCCC3C3CCCCC3)ccc2c1` (stereo not given): the growth was 39.7% (inactive).

For `COc1ccc2cc(-c3nc4ccccc4[nH]3)c(=O)oc2c1`, the growth was 94.8% (inactive).

Take `COc1ccc(CNC(=O)c2c(C)n([O-])c3ccccc3[n+]2=O)cc1`: the growth is 76.6% (inactive).

On to `Cc1n(Cc2ccc3ccccc3c2)c2ccccc2[n+]1Cc1ccc2ccccc2c1`, for which the growth was -97.6% (active).

As to `O=C(Nc1ccccc1OC(=O)c1ccccc1)c1ccccc1`, the growth is 97.4% (inactive).

With `BrC1CC(Br)c2c1c1c(c3c2C(Br)CC3Br)C(Br)CC1Br` (stereo not given), the growth is 99.8% (inactive).

For `CCOC(=O)c1cnc2c(C)cc(C)cc2c1NCCCN(C)C`, the growth was 46.5% (inactive).

`COC(=O)N/N=C/c1coc2ccc(Cl)cc2c1=O`: the growth is 106% (inactive).

For `Oc1ccc(/C=N/Nc2nc3ccccc3s2)c(O)c1`, the growth was 40.8% (inactive).

Regarding `Cc1c2oc3c(C)ccc(C(=O)OC(C)C4NC(=O)C(C(C)C)N(C)C(=O)CN(C)C(=O)C5CCCN5C(=O)C(C(C)C)NC4=O)c3nc-2c(C(=O)OC(C)C2NC(=O)C(C(C)C)N(C)C(=O)CN(C)C(=O)C3CCCN3C(=O)C(C(C)C)NC2=O)c(N)c1=O` (stereo not given), the growth was -92% (active).

Consider `COc1cccc(C2=NN(C(C)=O)C(c3cc(OC)c(OC)c(OC)c3)C2)c1` (stereo not given), for which the growth was 15.7% (inactive).

With `COc1ccc2c(c1)C(=Nc1cc(OC)c(OC)c(OC)c1)C(=O)N2`, the growth was 114% (inactive).

Turning to `CC[C@@H](c1ccc(O)c(O)c1)[C@@H](CC)c1ccc(O)c(O)c1`, the growth was 91.4% (inactive).

For the molecule `CN(C)CCC(=O)Nc1ccc(-n2cc(-c3cccc(NC(=S)Nc4cccc(-c5cn(-c6ccc(NC(=O)CCN(C)C)cc6)nn5)c4)c3)nn2)cc1`, the growth was 97.2% (inactive).

For `C=CCNC(=O)/C(=C/c1cccc([N+](=O)[O-])c1)NC(=O)c1ccccc1`, the growth is 97.9% (inactive).

`Nc1nc(Nc2ccccc2SSc2ccccc2Nc2nc(N)nc(-c3cccc(Cl)c3)n2)nc(-c2cccc(Cl)c2)n1`: the growth was 95.5% (inactive).

Take `CCOC(=O)CNC(=O)C1(NC(=O)CNC(=O)OCc2ccccc2)CCCC1`: the growth was 112% (inactive).

Consider `Cc1sc2nc(NCc3ccccc3)[nH]c(=O)c2c1C`, for which the growth was 45.5% (inactive).

In the case of `N#CC1c2ccccc2C=CN1C(=O)N(c1ccccc1)c1ccccc1` (stereo not given), the growth was 65.4% (inactive).

In the case of `O=[N+]([O-])c1cc([N+](=O)[O-])c(N2CCCC2)cc1NN=C(c1ccc(O)cc1)c1ccc(O)cc1`, the growth is 18.8% (inactive).

As for `Fc1ccccc1C1c2ccccc2-c2nccn21` (stereo not given), the growth is 97% (inactive).

In the case of `COc1cccc(N2CCN(c3cccc(C)n3)CC2)c1`, the growth is 92.4% (inactive).

As for `CC(=O)Nc1ccc(C(=O)COc2cccc(/C=C3\CCc4ccccc4C3=O)c2)cc1`, the growth is 64.4% (inactive).

For `Cc1ccccc1NC(=O)N/C(N)=N/c1nc2ccccc2s1`, the growth was -53.3% (active).

As to `COc1ccc(-c2cc(-c3nnc(SCC(=O)Nc4ccc(C(C)=O)cc4)n3-c3ccccc3)c3ccccc3n2)cc1OC`, the growth was 109% (inactive).

Consider `COc1cc(Cl)cc(-c2nn(-c3cccc(NC(=O)c4cc(C(F)(F)F)cc(C(F)(F)F)c4)c3)cc2-c2ccncc2)c1`, for which the growth is 67.3% (inactive).

On to `C[C@]12CC[C@H](O)CC1=CC[C@@H]1[C@@H]2CC[C@]2(C)C(c3cccnc3)=CC[C@@H]12`, for which the growth was 25.9% (inactive).

For the molecule `CCOC(=O)C(Br)=P(c1ccccc1)(c1ccccc1)c1ccccc1`, the growth is 87.6% (inactive).
